Source: PubChem
In the library only some 3.8% were active in any assay of this set; here they are far more common.
Gli-Sufu block: Gli-Sufu pathway antagonism; Sufu-KO-LIGHT fibroblasts, Gli luciferase reporter luminescence; inhibition, % at 5 µM; 340,000 compounds, 0.74% hits;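 active means inhibition above about 55%, limit read from the data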;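 further: 0% = DMSO-treated cells and 100% = wells with medium but no cells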
Mdm2-MdmX inh: human Mdm2/MdmX binding inhibition; O15151+Q00987; SaOS-2 split-luciferase Mdm2/MdmX complementation, luminescence; inhibition, % at 8 µM; 330,000 compounds, 3% hits;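 active means inhibition of at least 50% at 8 µM in the primary screen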
Target sequence (O15151 whole entry, looked up): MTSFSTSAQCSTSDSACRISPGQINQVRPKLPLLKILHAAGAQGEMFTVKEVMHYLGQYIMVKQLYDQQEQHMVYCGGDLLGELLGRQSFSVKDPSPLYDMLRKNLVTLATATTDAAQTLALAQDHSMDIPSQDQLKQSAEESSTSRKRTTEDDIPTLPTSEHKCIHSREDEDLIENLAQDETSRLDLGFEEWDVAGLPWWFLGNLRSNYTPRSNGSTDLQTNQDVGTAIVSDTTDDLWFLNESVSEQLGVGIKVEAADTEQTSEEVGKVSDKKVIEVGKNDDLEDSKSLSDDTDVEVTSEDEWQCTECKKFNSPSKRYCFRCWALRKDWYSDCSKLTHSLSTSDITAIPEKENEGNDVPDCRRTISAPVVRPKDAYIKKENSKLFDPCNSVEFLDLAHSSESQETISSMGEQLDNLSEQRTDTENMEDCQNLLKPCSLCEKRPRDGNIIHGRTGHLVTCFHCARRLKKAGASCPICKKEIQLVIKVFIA
Target sequence (Q00987 whole entry, looked up): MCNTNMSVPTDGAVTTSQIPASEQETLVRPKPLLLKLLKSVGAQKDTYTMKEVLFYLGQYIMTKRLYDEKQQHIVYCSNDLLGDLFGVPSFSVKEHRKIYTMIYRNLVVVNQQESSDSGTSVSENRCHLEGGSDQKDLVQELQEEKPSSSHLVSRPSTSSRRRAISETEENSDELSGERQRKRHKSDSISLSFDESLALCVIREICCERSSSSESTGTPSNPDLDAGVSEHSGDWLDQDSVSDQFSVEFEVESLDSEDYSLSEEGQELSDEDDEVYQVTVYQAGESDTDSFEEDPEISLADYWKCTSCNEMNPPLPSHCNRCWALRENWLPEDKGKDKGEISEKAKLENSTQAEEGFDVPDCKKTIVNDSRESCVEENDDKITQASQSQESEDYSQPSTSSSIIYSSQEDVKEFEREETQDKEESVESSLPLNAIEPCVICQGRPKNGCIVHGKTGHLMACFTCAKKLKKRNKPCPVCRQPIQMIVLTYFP
697 NFkB inh: lowers PMA/ionomycin-induced NF-kB signal in 697 B cells | 697 B-cell NF-kB luciferase reporter, 16 h | inhibition, % at 4 µM | 330,000 compounds, 0.33% hits | AID 435022; in the data active means inhibition above about 35%
Shn3 3UTR inh: Schnurri-3 reporter inhibition in Clone20 osteoblasts; Clone20 osteoblast Shn3 3'UTR firefly luciferase, 24 h; inhibition, % at 12.5 µM; 360,000 compounds, 0.52% hits; AID 588674;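 active means mean inhibition of at least 75% with every replicate also reaching 75%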;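 further: 0% = median of neutral control wells and 100% = pilot-screen positive control compound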
Jurkat NFkB inh: lowers PMA/ionomycin-induced NF-kB signal in Jurkat cells | PMA/ionomycin-induced NF-kB luciferase reporter, luminescence | inhibition, % at 4 µM | 330,000 compounds, 0.53% hits | AID 435003; in the data active means inhibition above about 50%
697 NFkB conf: inhibitors of the PMA/ionomycin-induced NF-kB reporter in 697 B cells, retest; 697 B-cell NF-kB luciferase, 16 h; shares compounds with 697 NFkB inh; AID 449746; inhibition, % at 4 µM; 2,000 compounds, 35% hits; in the data active means inhibition mostly above about 28%, no sharp cut-off; inactive means mostly below about 22%
The depositor's hits bear a star; x = no result shown.

SMILES	Gli-Sufu block	Mdm2-MdmX inh	697 NFkB inh	Shn3 3UTR inh	Jurkat NFkB inh	697 NFkB conf
O=C1C(Cl)=C(NCCc2ccccc2)C(=O)c2ccccc21	11	x	x	28	x	x
O=C(N/N=C/c1coc2ccc(Cl)cc2c1=O)c1cc(O)cc(O)c1	-6	46	16	-5	5	x
O=C(Nc1nc2c(s1)CCCC2)c1cc(-c2ccc3c(c2)OCO3)nc2ccccc12	x	18	23	x	-1	x
O=C(O)c1ccccc1C(=O)NCc1cccnc1	-5	11	3	3	5	x
COc1cccc(Cl)c1NC(=O)N1CCN(c2ccnc3cc(Cl)ccc23)CC1	31	24	16	18	10	x
Cc1ccc(-c2nnc(Nc3ccccc3)o2)cc1	-72	-2	-303	21	-59	-366
COc1ccc(NC(=O)c2cc(-c3ccccn3)nc3ccccc23)cc1S(=O)(=O)N(C)C	1	49	39*	33	18	46*
NC(=NC1CCCCC1)NS(=O)(=O)c1ccccc1	7	-16	-4	-11	-16	x
COC(=O)Cc1ccc(OC2(C)CCN(Cc3ccc(-c4ccccn4)cc3)C2)cc1 (centres undefined)	x	x	x	58	x	x
Cc1ccc(CNS(=O)(=O)c2ccc(-n3cnnn3)c(C)c2)cc1	-1	18	2	20	5	x
CC(Oc1ccccc1C(N)=O)C(=O)Nc1ccc(S(=O)(=O)N2CCCC2)cc1 (centres undefined)	-6	3	9	1	23	x
COc1ccc(-n2nc3c(N4CCC(C(=O)NCCc5ccccc5C)CC4)nnc(C)c3c2C)cc1	-4	36	-14	78	33	x
CCO[C@@H]1OC(C(=O)N2CCN(Cc3ccc4c(c3)OCO4)CC2)=C[C@H](C2CCCCC2)[C@H]1CCCO	-7	20	-17	10	7	x
Cc1ccnc(NC(=O)c2ccc(Cl)c(NC(=O)c3ccccc3C)c2)c1	-1	26	-11	10	11	x
Brc1ccccc1-n1nnc(-c2cnc3ccccc3c2)n1	-63	-239	-306	-72	-150	-321
O=c1[nH]c(NC2CCN(S(=O)(=O)c3ccccc3C(F)(F)F)CC2)nc2c1CCCC2	-14	27	44*	30	36	26
Cc1ccc(CNC(=O)C(=O)NCCCn2ccnc2)cc1	10	-15	38*	5	13	2
O=C(NNC(=O)C12CC3CC(CC(Br)(C3)C1)C2)c1ccccc1F	12	-9	44*	-5	3	43*
CCc1n[nH]c(=S)n1/N=C/c1cc(Br)c(O)c(OC)c1	-3	23	36*	-36	-1	-2
CCn1cc([N+](=O)[O-])c(C(=O)Nc2nc3ccc(OC)cc3s2)n1	-16	19	-42	-21	5	x
CCOc1ccc(-c2noc(CCC(=O)O)n2)cc1	28	8	62*	59	27	49*
COC(=O)CC(NC(=O)c1cccs1)c1ccc(OC)c(OC)c1 (centres undefined)	-2	3	8	-2	-3	x
Cc1ccc(-c2nnc(N3CCCCC3)c3ccccc23)cc1	2	-23	-33	15	-8	x
Cc1c(CCC(=O)N2CCC[C@H]2C(=O)O)c(=O)oc2cc3oc4c(c3cc12)CCCC4	7	6	60*	39	-22	42*
N#Cc1c(-c2ccc(F)cc2)ccnc1N1CCOCC1	-9	1	-11	-1	8	x
SMILES	Gli-Sufu block	Mdm2-MdmX inh	697 NFkB inh	Shn3 3UTR inh	Jurkat NFkB inh	697 NFkB conf
CC1(C)Cc2c(sc(NC(=O)Cc3ccccc3)c2C#N)CO1	10	24	41*	4	19	23
CC1CCN(c2cc(N3CCN(C(=O)c4ccc(F)c(F)c4)CC3)c([N+](=O)[O-])cc2F)CC1	9	22	38*	14	21	18
COc1ccc(-c2nc(CSCC(=O)NCc3ccco3)c(C)o2)cc1	39	15	38*	18	29	43*
Cc1nn(C)c(C)c1CN(C)C(=O)c1cnn2c1NC(c1ccccc1)CC2C(F)(F)F (centres undefined)	20	5	39*	25	14	27
COc1cccc(C(=O)/C=C/Nc2ccc(NC(C)=O)cc2)c1	-60	-17	-54	-56	-48	x
Cc1ccc2c(c1)C(=O)C(=O)N2c1ccc(Cl)cc1	3	22	-1	-12	7	x
Cc1ccc(-c2cc(C(=O)NCCCN3CCOCC3)no2)cc1	38	-11	87*	21	2	85*
Cc1ccc(NC(=O)c2c(Cl)nc3ccccn23)cc1	-14	-82	-86	-79	-83	x
